Activity change, negative = inhibition, activity, negative = inhibition and Potency data for 25 compounds are collected here from PubChem BioAssay (NCATS).

The nature of experiment [1]: AP1 Signaling Pathway (AID 357).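 Also: ME-180 reporter cells stimulated with EGF at its EC50 level; % is scaled to controls: 0 for no effect and ±100 for the full control effect.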 The note with it: ME-180 AP-1-bla reporter, EGF-induced, beta-lactamase ratio, 5 h; at 17.2 µM (top of the series) unless noted. The essentials:
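Titration-series screen for positive or negative modulators of EC50 EGF-induced signaling in ME-180 cells carrying an AP-1-driven beta-lactamase reporter. After 5 hours at 37 degrees Celsius, CCF4 460nm/530nm emission ratio gave %Activity; AC50 values derived.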

Experiment [2] is described as follows: NFAT Signaling Pathway (AID 444).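 Also: carbachol stimulus at about its EC50 of 1 µM final; % is scaled to controls: 0 for no effect and ±100 for the full control effect.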 Conditions: Jurkat NFAT-bla M1, carbachol, beta-lactamase ratio, 5 h; at 17.2 µM (top of the series) unless noted. The method in brief: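 Jurkat cells with NFAT-driven β-lactamase reporter and co-expressed M1 receptor, stimulated with carbachol (final 1 uM, ~EC50), compound titration, 5 h at 37 °C. CCF4 loaded 1 h at RT; 460/530 nm ratio gave %activity and AC50.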

Experiment [3] is described as follows: Stat Signaling Pathway (AID 446).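 Also: ME-180 cervical cancer cells given 40 pM IL-6 alongside compound; SIE-controlled beta-lactamase reporter measured as 460/530 nm FRET emission ratio; % is scaled to controls: 0 for no effect and ±100 for the full control effect.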 The note with it: ME-180 SIE beta-lactamase reporter, IL-6 stimulated, 5 h; at 17.2 µM (top of the series) unless noted. The essentials: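 Reporter line: ME-180 cervical carcinoma, SIE-beta-lactamase. Treatment: compound with 40 pM IL-6, 5 hrs, 37 C, in low-serum OPTI-MEM with 10 mM HEPES pH 7.3. Detection: 460/530 nm fluorescence.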

Experiment [4] addresses Glucocorticoid receptor (Homo sapiens) (UniProt P04150). Kind of experiment: GR-GFP Redistribution (AID 450;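 active = compounds whose dose series gives a full or clear partial fitted curve of increased nuclear translocation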; also: potency is read from the fitted curve at half-maximal effect).

Unmarked numbers belong to inactive results. Results filed as inconclusive are left out. The source made the active and inactive calls. Unless noted, calls follow the shape of the dose curve; as a rule, active = well fitted curve in either direction with a large enough effect (not every such curve was filed as active); inconclusive = small, poorly fitted or top-dose-only effect, or another doubt; inactive = flat fitted curve, though single readings scatter.

Sequence of Glucocorticoid receptor (Homo sapiens) (P04150 whole entry, looked up): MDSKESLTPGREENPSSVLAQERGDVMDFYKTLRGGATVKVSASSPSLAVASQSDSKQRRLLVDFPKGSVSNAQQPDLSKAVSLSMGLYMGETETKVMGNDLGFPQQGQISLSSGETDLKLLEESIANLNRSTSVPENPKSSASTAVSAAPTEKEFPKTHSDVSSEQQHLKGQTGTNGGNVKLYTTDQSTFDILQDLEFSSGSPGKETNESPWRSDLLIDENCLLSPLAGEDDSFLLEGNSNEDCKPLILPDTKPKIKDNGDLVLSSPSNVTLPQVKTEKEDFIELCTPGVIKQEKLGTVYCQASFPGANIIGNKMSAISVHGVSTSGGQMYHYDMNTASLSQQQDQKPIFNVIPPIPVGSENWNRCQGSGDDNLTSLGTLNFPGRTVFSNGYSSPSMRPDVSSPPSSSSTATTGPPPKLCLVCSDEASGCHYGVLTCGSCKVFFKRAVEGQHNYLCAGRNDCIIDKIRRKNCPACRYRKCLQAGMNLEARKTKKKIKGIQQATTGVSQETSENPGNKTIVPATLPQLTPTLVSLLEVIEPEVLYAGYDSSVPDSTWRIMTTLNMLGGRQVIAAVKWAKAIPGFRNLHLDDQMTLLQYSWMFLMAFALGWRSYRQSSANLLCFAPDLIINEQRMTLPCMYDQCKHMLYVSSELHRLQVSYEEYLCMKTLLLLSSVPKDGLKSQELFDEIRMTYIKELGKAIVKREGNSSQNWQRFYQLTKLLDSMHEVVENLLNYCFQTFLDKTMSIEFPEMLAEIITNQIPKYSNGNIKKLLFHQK

Take `CCCCCC(=O)N1CC2(C)CN(C(=O)CCCCC)CC(C)(C1)C2=O`: the activity change, negative = inhibition in experiment [1] was 4.08%; in experiment [2] it was -13.6%. In experiment [3], the activity, negative = inhibition is 5.3%. Also, in experiment [4], the Potency was greater than 20.6 µM.

As for `Nc1nnnn1CC(=O)OCc1cccc(Br)c1`, the activity change, negative = inhibition is -12.9% in experiment [1] and 14.6% in experiment [2]. In addition, the activity, negative = inhibition in experiment [3] was 12.3%. Also, the Potency in experiment [4] was greater than 20.6 µM.

For the compound `CC(C)COC(=O)CCNc1n[nH]c(=O)[nH]c1=O`, the values for the activity change, negative = inhibition in experiment [1] and in experiment [2] were 12.9% and 4.96%, respectively. Also, the activity, negative = inhibition in experiment [3] is 1.49%. The Potency in experiment [4] is greater than 20.6 µM.

In the case of `Nc1ccc(Cl)cc1/C(=N/O)c1ccccc1`, the activity change, negative = inhibition in experiment [1] was -16.4%; in experiment [2] it was -13.5%. Moreover, the activity, negative = inhibition in experiment [3] is -5.27%. For the same compound, in experiment [4], the Potency is greater than 20.6 µM.

Consider `Cc1ccc(C2/C(=C(\O)c3cnn(-c4ccccc4)c3C)C(=O)C(=O)N2CCN(C)C)o1` (stereo not given), for which the figures for the activity change, negative = inhibition in experiment [1] and in experiment [2] were -6.2% and -12.1%, respectively. Further, in experiment [3], the activity, negative = inhibition was 4.22%. Also, the Potency in experiment [4] was greater than 20.6 µM.

On to `Cc1c(Cl)cccc1N1C(=O)C2ON(c3ccccc3)C(c3cccnc3)C2C1=O` (stereo not given), for which the figures for the activity change, negative = inhibition in experiment [1] and in experiment [2] were 4.21% and 0.827%, respectively. Besides, the activity, negative = inhibition in experiment [3] was 0.542%. For the same compound, in experiment [4], the Potency was greater than 20.6 µM.

As for `CCc1nc2n[nH]c(N)c2c2c1CCCC2`, the results for the activity change, negative = inhibition in experiment [1] and in experiment [2] were -12.2% and 1.69%, respectively. Further, the activity, negative = inhibition in experiment [3] was -2.34%. In addition, in experiment [4], the Potency is greater than 20.6 µM.

As to `O=C(OCCN1CCOCC1)c1ccc2c(c1)OCCO2`, the activity change, negative = inhibition in experiment [1] was -10%; in experiment [2], 19.9%. Also, the activity, negative = inhibition in experiment [3] is 6.54%. Further, the Potency in experiment [4] is greater than 20.6 µM.

Turning to `Cc1ccc(C(=O)C2=C(O)C(=O)N(CCN3CCOCC3)C2c2ccccn2)o1` (stereo not given), the activity change, negative = inhibition in experiment [1] is -1.65%; in experiment [2], 8.69%. The activity, negative = inhibition in experiment [3] is 5.67%. Also, the Potency in experiment [4] is greater than 20.6 µM.

With `N#Cc1c(N)nc(SCC(=O)NCCc2ccccc2)c(C#N)c1-c1cccs1`, the activity change, negative = inhibition was 0.711% in experiment [1] and 15.3% in experiment [2]. In experiment [3], the activity, negative = inhibition is 5.35%. Besides, the Potency in experiment [4] is greater than 20.6 µM.

In the case of `CCCCN(C(=O)CCC(=O)O)C1CC(=O)N(c2ccc(OCCC)cc2)C1=O` (stereo not given), the results for the activity change, negative = inhibition in experiment [1] and in experiment [2] were 0.952% and -3.79%, respectively. Also, the activity, negative = inhibition in experiment [3] is 5.12%. In addition, in experiment [4], the Potency is greater than 20.6 µM.

Turning to `O=C1CC(c2ccco2)CC(O)=C1C=NCCN1CCN(C2CC(=O)N(c3ccccc3)C2=O)CC1` (stereo not given), the values for the activity change, negative = inhibition in experiment [1] and in experiment [2] were -3.13% and -22.1%, respectively. The activity, negative = inhibition in experiment [3] is -0.0328%. The Potency in experiment [4] was greater than 20.6 µM.

`CC(=O)[C@H]1CC[C@H]2[C@@H]3CCC4=CC(=O)CC[C@]4(C)[C@H]3[C@H](O)C[C@]12C`: the values for the activity change, negative = inhibition in experiment [1] and in experiment [2] were -0.48% and 2.54%, respectively. The activity, negative = inhibition in experiment [3] is 2.53%. Further, in experiment [4], the Potency was greater than 20.6 µM.

On to `C=CCOc1nc2c(c(=O)n(Cc3ccc(Cl)cc3)c(=O)n2C)n1C`, for which the activity change, negative = inhibition in experiment [1] was -10.1%; in experiment [2], 4.79%. The activity, negative = inhibition in experiment [3] is 9.68%. In addition, the Potency in experiment [4] is greater than 20.6 µM.

With `Cc1cccc2c1NC(C)CC2C` (stereo not given), the figures for the activity change, negative = inhibition in experiment [1] and in experiment [2] were 9.08% and 11.8%, respectively. Also, in experiment [3], the activity, negative = inhibition was 13.3%. For the same compound, the Potency in experiment [4] was greater than 20.6 µM.

On to `CC(C)NCc1c(O)c(Br)cc2oc3c(c12)CCCC3`, for which the activity change, negative = inhibition was 28.5% in experiment [1] and 0.46% in experiment [2]. In experiment [3], the activity, negative = inhibition was 5.85%. Moreover, the Potency in experiment [4] is greater than 20.6 µM.

In the case of `O=C(Oc1ccccc1)c1c(Cl)cccc1P(=O)(O)O`, the activity change, negative = inhibition in experiment [1] was 7.32%; in experiment [2], 2.02%. The activity, negative = inhibition in experiment [3] is 5.05%. Moreover, the Potency in experiment [4] was greater than 20.6 µM.

Take `COc1ccccc1-c1cc(-c2cc(Cl)ccc2O)n[nH]1`: the activity change, negative = inhibition in experiment [1] was 5.68%; in experiment [2], 2.8%. In experiment [3], the activity, negative = inhibition was 8.92%. Further, the Potency in experiment [4] is greater than 20.6 µM.

`C=C(C)CSC1=C(C#N)C(c2ccsc2)CC(=O)N1` (stereo not given): the figures for the activity change, negative = inhibition in experiment [1] and in experiment [2] were -7.58% and -0.539%, respectively. In addition, in experiment [3], the activity, negative = inhibition was -1.45%. Further, in experiment [4], the Potency is greater than 20.6 µM.

Turning to `COc1ccc(C2CC(c3ccc(C)cc3)Nc3nc(N)nn32)cc1` (stereo not given), the results for the activity change, negative = inhibition in experiment [1] and in experiment [2] were -10.4% and 11.6%, respectively. In addition, in experiment [3], the activity, negative = inhibition is 1.75%. Moreover, in experiment [4], the Potency is greater than 20.6 µM.

Consider `COc1ccc(-c2nnc3sc(-c4c(OC)cccc4OC)nn23)cc1`, for which the values for the activity change, negative = inhibition in experiment [1] and in experiment [2] were -13.7% and -15.1%, respectively. Moreover, in experiment [3], the activity, negative = inhibition was 6.15%. In addition, the Potency in experiment [4] was greater than 20.6 µM.

Regarding `CCOC(=O)c1c(C)cccc1OCC(N)=O`, the activity change, negative = inhibition in experiment [1] was -9.84%; in experiment [2], 0.392%. Further, the activity, negative = inhibition in experiment [3] was -2.4%. Also, the Potency in experiment [4] was greater than 20.6 µM.

In the case of `Cn1c(=O)c2c3c(sc2n2c(SCC(N)=O)nnc12)CC(C(C)(C)C)CC3` (stereo not given), the values for the activity change, negative = inhibition in experiment [1] and in experiment [2] were -9.72% and 19.6%, respectively. Also, in experiment [3], the activity, negative = inhibition is 14%. Besides, the Potency in experiment [4] was greater than 20.6 µM.

For `O=C(CCC(=O)CCN1CCCCC1)CCN1CCCCC1`, the activity change, negative = inhibition in experiment [1] is 13.9%; in experiment [2] it was -120% (active). Moreover, the activity, negative = inhibition in experiment [3] is 1.96%. The Potency in experiment [4] is greater than 20.6 µM.

Regarding `Cc1noc(NS(=O)(=O)c2ccc(NC(=O)COc3ccccc3)cc2)c1C`, the activity change, negative = inhibition is 2.17% in experiment [1] and 1.26% in experiment [2]. Also, the activity, negative = inhibition in experiment [3] was -0.515%. The Potency in experiment [4] is greater than 20.6 µM.
